Test results reported in ChEMBL document CHEMBL1961873, “Compounds: GSK PKIS; Assays: Nanosyn kinase panel” (2012).

Biological target: RAC-beta serine/threonine-protein kinase (Homo sapiens) (UniProt P31751)
Details: at 0.1 µM
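Also: reported figure is the mean percent inhibition of AKT2.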

Chain of RAC-beta serine/threonine-protein kinase (Homo sapiens) (P31751 whole entry): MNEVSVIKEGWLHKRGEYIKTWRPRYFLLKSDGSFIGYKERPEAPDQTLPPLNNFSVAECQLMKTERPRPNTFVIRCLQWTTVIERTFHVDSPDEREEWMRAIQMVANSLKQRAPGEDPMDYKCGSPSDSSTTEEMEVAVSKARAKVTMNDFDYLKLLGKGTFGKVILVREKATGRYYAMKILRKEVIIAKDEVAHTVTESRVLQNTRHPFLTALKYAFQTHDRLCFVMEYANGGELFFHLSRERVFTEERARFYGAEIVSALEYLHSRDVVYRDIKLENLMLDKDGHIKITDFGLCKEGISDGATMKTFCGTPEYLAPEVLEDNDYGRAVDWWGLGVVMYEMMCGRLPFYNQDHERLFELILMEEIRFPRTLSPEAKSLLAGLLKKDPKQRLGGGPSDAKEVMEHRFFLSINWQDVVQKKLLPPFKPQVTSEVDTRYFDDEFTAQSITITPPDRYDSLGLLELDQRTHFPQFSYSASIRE

Question: NC(=O)Cc1ccccc1Oc1nccc(-c2c(-c3ccc(F)cc3)ncn2C2CCNCC2)n1 was tested. Which inhibition did it give?
Answer: 1.23%

Question: Which inhibition does the source give for NS(=O)(=O)c1ccc(Nc2cc(-c3ccc(O)c(F)c3)n[nH]2)cc1 here?
Answer: -3.37%

Question: How did the inhibition turn out when Clc1ccc(CNc2nccc(-c3cnn4ncccc34)n2)cc1 was run?
Answer: 0.17%

Question: How did the inhibition turn out when COc1ccc2cc(-c3c(-c4ccncc4)nc(-c4ccc([S+](C)[O-])cc4C)n3C)ccc2c1 (centres undefined) was run?
Answer: -0.6%

Question: For NS(=O)(=O)c1ccc(N/N=C2\C(=O)Nc3ccc(-c4cnco4)cc32)cc1, which inhibition is on record?
Answer: -3.63%

Question: O=C1Nc2ccccc2/C1=C/Nc1ccc(-n2cncn2)cc1 was tested. Which inhibition did it give?
Answer: 1.56%

Question: How did the inhibition turn out when Fc1ccc(-c2ncn(C3CCNCC3)c2-c2ccnc(Oc3ccc(Oc4ccccc4)cc3)n2)cc1 was run?
Answer: 1.23%

Question: Which inhibition does the source give for COc1cc2ncn(-c3cc(OCc4ccccc4C(F)(F)F)c(C(C)=O)s3)c2cc1OC here?
Answer: 0.85%

Question: With CN(C)CCOc1ccc(-c2cc(-c3ccc4c(c3)CCC4=NO)c(-c3ccncc3)o2)cc1 as the compound, how does the inhibition read?
Answer: -0.71%

Question: With Cc1ccc(NC(=O)c2ccoc2)cc1-c1ccc(C(=O)NCC2CC2)cc1 as the compound, how does the inhibition read?
Answer: 0.88%

Question: With O=C(Nc1n[nH]c2nc(-c3ccc(O)cc3)c(Br)cc12)C1CC1 as the compound, how does the inhibition read?
Answer: 2.21%

Question: Which inhibition does the source give for COc1cc(N2CCN(C(C)C)CC2)ccc1Nc1nc(Nc2ccc(F)cc2C(=O)NC[C@@H](O)CO)c2cc[nH]c2n1 here?
Answer: 0.2%

Question: COc1ccc2cc(-c3c(-c4ccncc4)nc(-c4ccc(S(C)(=O)=O)cc4C)n3C)ccc2c1 was tested. Which inhibition did it give?
Answer: 2.93%

Question: With CCN(CC)Cc1ccc(Nc2nccc(-c3cnn4ncccc34)n2)cc1 as the compound, how does the inhibition read?
Answer: -2.76%

Question: c1ccc(Oc2ccc(Nc3ncc(-c4ccccc4)o3)cc2)cc1 was tested. Which inhibition did it give?
Answer: 0.18%

Question: CCc1cccc(CC)c1/C=C/c1cncc(C(=O)NC)c1 was tested. Which inhibition did it give?
Answer: 2.06%

Question: How did the inhibition turn out when NC(=O)c1cc(-c2ccc(F)cc2)cc(-c2ccncc2)c1N was run?
Answer: 1.95%

Question: For COc1cc(Nc2ncc3c(C)nc(-c4cccc(Oc5ccccc5)c4)n3n2)cc(OC)c1OC, which inhibition is on record?
Answer: 0.47%

Question: For C[C@@H](Oc1cc(-n2cnc3ccc(OC4CCN(C)CC4)cc32)sc1C(N)=O)c1ccccc1Cl, which inhibition is on record?
Answer: -4.17%

Question: For CN(c1ccc(NC(=O)Nc2c(Cl)cccc2Cl)cc1)c1ccnc(Nc2cccc(CS(C)(=O)=O)c2)n1, which inhibition is on record?
Answer: 0.5%

Question: Which inhibition does the source give for Cc1ccc(C(=O)NC2CCC2)cc1-c1ccc(C(=O)NCC2CC2)cc1 here?
Answer: 1.03%

Question: For COc1ccc2ncn(-c3cc(O[C@H](C)c4ccccc4Cl)c(C(N)=O)s3)c2c1, which inhibition is on record?
Answer: -2.65%

Question: For CCC(=O)Nc1ccc(C)c(-c2ccc(C(=O)NCC3CC3)cc2)c1, which inhibition is on record?
Answer: 2.4%

Question: Which inhibition does the source give for CCS(=O)(=O)c1ccc(OC)c(Nc2ncc(-c3ccccc3Cl)o2)c1 here?
Answer: 0.22%

Question: How did the inhibition turn out when Fc1ccc(-c2c(-c3ccncc3)nc3n2CCS3)cc1 was run?
Answer: -2.67%

Question: COC(=O)Nc1nc2ccc(Sc3ccc(NC(=O)Nc4cc(C(F)(F)F)ccc4F)cc3)cc2[nH]1 was tested. Which inhibition did it give?
Answer: -0.16%

Question: How did the inhibition turn out when O=C(Nc1n[nH]c2cc(-c3cc(F)ccc3F)ccc12)C1CC1 was run?
Answer: 1.23%

Question: For CS(=O)(=O)CCNCc1cc(-c2cc3c(Nc4ccc(OCc5cccc(F)c5)c(Cl)c4)ncnc3s2)cs1, which inhibition is on record?
Answer: 0.7%

Question: For CCc1nccc2c1nc(-c1nonc1N)n2CC, which inhibition is on record?
Answer: 0.34%

Question: How did the inhibition turn out when COc1cc(C)c(N(C)C(=O)CN(C)C)cc1Nc1nc(Nc2cccc(F)c2C(N)=O)c2cc[nH]c2n1 was run?
Answer: -3.1%

Question: Which inhibition does the source give for Nc1nccc(-c2c(-c3ccc(F)cc3)ncn2C2CCC(O)CC2)n1 (centres undefined) here?
Answer: -2.08%

Question: For O=C1NC(=O)C(c2cccc(Cl)c2)=C1Nc1ccc(Cl)c(C(=O)O)c1, which inhibition is on record?
Answer: 1.52%

Question: For CN(C)CCCNc1nccc(-c2c(-c3ccc(F)cc3)nn3cc(C(F)(F)F)ccc23)n1, which inhibition is on record?
Answer: -2.07%

Question: Fc1ccc(-c2nc3n(c2-c2ccncc2)CCS3)cc1 was tested. Which inhibition did it give?
Answer: -1.68%
